# Assay results reported in PMC8384837, “Expanding the binding specificity for RNA recognition by a PUF domain”.
# Tests used:
# Assay in all cases: yeast three-hybrid, YBZ-1, SC-Leu-His + 0.5 mM 3-AT, 4 days
# Conditions in all cases: tags: N-Gal4 AD-HA kept; label: inside an RPR1-promoter hybrid RNA with tandem MS2 sites; ssRNA
# PUM1 PUF domain R4-PFK = PUM1 PUF domain R4-PFK (Homo sapiens, UniProt Q14671 828-1176, N971P;H972F;Q975K)
# How it was run: (§1)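 Each repeat of the Pumilio-1 PUF domain was randomized at its three base-contacting residues, and these libraries were co-expressed from a centromeric plasmid with matching RNA elements in strain YBZ-1. After four days on SC-Leu (input) or SC-Leu-His + 0.5 mM 3-AT (selection), the repeat regions were PCR-amplified and Illumina-sequenced. The interaction score compares variant frequency between input and selection as a log change, computed in log2 with a pseudocount of 1 for absent variants.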
# PUM1 PUF domain R4-APR = PUM1 PUF domain R4-APR (Homo sapiens, UniProt Q14671 828-1176, N971A;H972P;Q975R)
# Chain of PUM1 PUF domain R4-APR (Q14671 828-1176 N971A/H972P/Q975R): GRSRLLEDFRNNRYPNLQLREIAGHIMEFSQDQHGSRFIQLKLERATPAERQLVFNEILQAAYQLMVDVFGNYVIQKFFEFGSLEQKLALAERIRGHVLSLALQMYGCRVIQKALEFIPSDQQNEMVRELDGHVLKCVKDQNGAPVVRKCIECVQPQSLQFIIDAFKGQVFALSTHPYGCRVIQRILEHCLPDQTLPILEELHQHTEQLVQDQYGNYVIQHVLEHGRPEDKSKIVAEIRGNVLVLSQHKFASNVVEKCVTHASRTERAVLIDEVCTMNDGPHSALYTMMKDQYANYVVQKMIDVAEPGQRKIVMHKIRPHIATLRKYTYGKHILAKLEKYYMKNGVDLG
# How it was run: as §1
# PUM1 PUF domain R4-GNC = PUM1 PUF domain R4-GNC (Homo sapiens, UniProt Q14671 828-1176, N971G;H972N;Q975C)
# How it was run: as §1
# PUM1 PUF domain R5-RQI = PUM1 PUF domain R5-RQI (Homo sapiens, UniProt Q14671 828-1176, C1007R;R1008Q;Q1011I)
# Chain of PUM1 PUF domain R5-RQI (Q14671 828-1176 C1007R/R1008Q/Q1011I): as the sequence (Q14671 828-1176 N971A/H972P/Q975R) above, with A144N, P145H, R148Q, C180R, R181Q, Q184I counted along it
# How it was run: as §1
# PUM1 PUF domain R5-KAE = PUM1 PUF domain R5-KAE (Homo sapiens, UniProt Q14671 828-1176, C1007K;R1008A;Q1011E)
# Chain of PUM1 PUF domain R5-KAE (Q14671 828-1176 C1007K/R1008A/Q1011E): as the sequence (Q14671 828-1176 N971A/H972P/Q975R) above, with A144N, P145H, R148Q, C180K, R181A, Q184E counted along it
# How it was run: as §1
# PUM1 PUF domain R5-MPR = PUM1 PUF domain R5-MPR (Homo sapiens, UniProt Q14671 828-1176, C1007M;R1008P;Q1011R)
# Chain of PUM1 PUF domain R5-MPR (Q14671 828-1176 C1007M/R1008P/Q1011R): as the sequence (Q14671 828-1176 N971A/H972P/Q975R) above, with A144N, P145H, R148Q, C180M, R181P, Q184R counted along it
# How it was run: as §1
# PUM1 PUF domain R5-DKQ = PUM1 PUF domain R5-DKQ (Homo sapiens, UniProt Q14671 828-1176, C1007D;R1008K)
# How it was run: as §1
# PUM1 PUF domain R5-FRC = PUM1 PUF domain R5-FRC (Homo sapiens, UniProt Q14671 828-1176, C1007F;Q1011C)
# How it was run: as §1
# PUM1 PUF domain R5-KQD = PUM1 PUF domain R5-KQD (Homo sapiens, UniProt Q14671 828-1176, C1007K;R1008Q;Q1011D)
# How it was run: as §1
# PUM1 PUF domain R1-KDS = PUM1 PUF domain R1-KDS (Homo sapiens, UniProt Q14671 828-1176, S863K;R864D;Q867S)
# Chain of PUM1 PUF domain R1-KDS (Q14671 828-1176 S863K/R864D/Q867S): as the sequence (Q14671 828-1176 N971A/H972P/Q975R) above, with S36K, R37D, Q40S, A144N, P145H, R148Q counted along it
# How it was run: as §1
# PUM1 PUF domain R1-RVT = PUM1 PUF domain R1-RVT (Homo sapiens, UniProt Q14671 828-1176, S863R;R864V;Q867T)
# How it was run: as §1
# PUM1 PUF domain R3-LWE = PUM1 PUF domain R3-LWE (Homo sapiens, UniProt Q14671 828-1176, C935L;R936W;Q939E)
# Chain of PUM1 PUF domain R3-LWE (Q14671 828-1176 C935L/R936W/Q939E): as the sequence (Q14671 828-1176 N971A/H972P/Q975R) above, with C108L, R109W, Q112E, A144N, P145H, R148Q counted along it
# How it was run: as §1
# PUM1 PUF domain R8-RWD = PUM1 PUF domain R8-RWD (Homo sapiens, UniProt Q14671 828-1176, N1122R;Y1123W;Q1126D)
# Chain of PUM1 PUF domain R8-RWD (Q14671 828-1176 N1122R/Y1123W/Q1126D): as the sequence (Q14671 828-1176 N971A/H972P/Q975R) above, with A144N, P145H, R148Q, N295R, Y296W, Q299D counted along it
# How it was run: as §1
# PUM1 PUF domain R8-PWH = PUM1 PUF domain R8-PWH (Homo sapiens, UniProt Q14671 828-1176, N1122P;Y1123W;Q1126H)
# How it was run: as §1
# PUM1 PUF domain R3-LFG = PUM1 PUF domain R3-LFG (Homo sapiens, UniProt Q14671 828-1176, C935L;R936F;Q939G)
# How it was run: as §1
# PUM1 PUF domain R1-SPR = PUM1 PUF domain R1-SPR (Homo sapiens, UniProt Q14671 828-1176, R864P;Q867R)
# How it was run: as §1
# PUM1 PUF domain R1-KNS = PUM1 PUF domain R1-KNS (Homo sapiens, UniProt Q14671 828-1176, S863K;R864N;Q867S)
# How it was run: as §1
# PUM1 PUF domain R3-RER = PUM1 PUF domain R3-RER (Homo sapiens, UniProt Q14671 828-1176, C935R;R936E;Q939R)
# Chain of PUM1 PUF domain R3-RER (Q14671 828-1176 C935R/R936E/Q939R): as the sequence (Q14671 828-1176 N971A/H972P/Q975R) above, with C108R, R109E, Q112R, A144N, P145H, R148Q counted along it
# How it was run: as §1
# PUM1 PUF domain R4-PHK = PUM1 PUF domain R4-PHK (Homo sapiens, UniProt Q14671 828-1176, N971P;Q975K)
# Chain of PUM1 PUF domain R4-PHK (Q14671 828-1176 N971P/Q975K): as the sequence (Q14671 828-1176 N971A/H972P/Q975R) above, with A144P, P145H, R148K counted along it
# How it was run: as §1
# PUM1 PUF domain R7-EHG = PUM1 PUF domain R7-EHG (Homo sapiens, UniProt Q14671 828-1176, S1079E;N1080H;E1083G)
# How it was run: as §1
# Chain of PUM1 PUF domain R4-PFK (Q14671 828-1176 N971P/H972F/Q975K): as the sequence (Q14671 828-1176 N971A/H972P/Q975R) above, with A144P, P145F, R148K counted along it
sequence,measurement,setting,value
GGCUAGAACUAGUGGAUCCCCCGGCGCCCGGCGGCUCGAGCCCGGGUAAGUGUAUAUAGUCUGCAUGCCGCCGGGCGCCAUGCCUGCAGGUCGACUCUAGAAAACAUG,binding signal,PUM1 PUF domain R4-PFK,6.46 log2 enrichment (interaction score)
same,binding signal,PUM1 PUF domain R4-APR,2.82 log2 enrichment (interaction score)
same,binding signal,PUM1 PUF domain R4-GNC,3.99 log2 enrichment (interaction score)
GGCUAGAACUAGUGGAUCCCCCGGCGCCCGGCGGCUCGAGCCCGGGUAAGUGUCAAUAGUCUGCAUGCCGCCGGGCGCCAUGCCUGCAGGUCGACUCUAGAAAACAUG,binding signal,PUM1 PUF domain R5-RQI,2.06 log2 enrichment (interaction score)
same,binding signal,PUM1 PUF domain R5-KAE,3.8 log2 enrichment (interaction score)
same,binding signal,PUM1 PUF domain R5-MPR,2.13 log2 enrichment (interaction score)
same,binding signal,PUM1 PUF domain R5-DKQ,5.31 log2 enrichment (interaction score)
same,binding signal,PUM1 PUF domain R5-FRC,3.83 log2 enrichment (interaction score)
same,binding signal,PUM1 PUF domain R5-KQD,2.75 log2 enrichment (interaction score)
GGCUAGAACUAGUGGAUCCCCCGGCGCCCGGCGGCUCGAGCCCGGGUAAGUGUAAAUGGUCUGCAUGCCGCCGGGCGCCAUGCCUGCAGGUCGACUCUAGAAAACAUG,binding signal,PUM1 PUF domain R1-KDS,2.77 log2 enrichment (interaction score)
same,binding signal,PUM1 PUF domain R1-RVT,3.15 log2 enrichment (interaction score)
GGCUAGAACUAGUGGAUCCCCCGGCGCCCGGCGGCUCGAGCCCGGGUAAGUGUAAAUAGUCUGCAUGCCGCCGGGCGCCAUGCCUGCAGGUCGACUCUAGAAAACAUG,binding signal,PUM1 PUF domain R4-PFK,4.17 log2 enrichment (interaction score)
same,binding signal,PUM1 PUF domain R3-LWE,3.37 log2 enrichment (interaction score)
same,binding signal,PUM1 PUF domain R5-MPR,1.45 log2 enrichment (interaction score)
same,binding signal,PUM1 PUF domain R8-RWD,2.26 log2 enrichment (interaction score)
same,binding signal,PUM1 PUF domain R8-PWH,2.69 log2 enrichment (interaction score)
same,binding signal,PUM1 PUF domain R4-GNC,1.09 log2 enrichment (interaction score)
same,binding signal,PUM1 PUF domain R3-LFG,1.41 log2 enrichment (interaction score)
GGCUAGAACUAGUGGAUCCCCCGGCGCCCGGCGGCUCGAGCCCGGGUAAGUGUAAAUUGUCUGCAUGCCGCCGGGCGCCAUGCCUGCAGGUCGACUCUAGAAAACAUG,binding signal,PUM1 PUF domain R1-SPR,1.48 log2 enrichment (interaction score)
same,binding signal,PUM1 PUF domain R1-RVT,4.35 log2 enrichment (interaction score)
same,binding signal,PUM1 PUF domain R1-KNS,3.86 log2 enrichment (interaction score)
GGCUAGAACUAGUGGAUCCCCCGGCGCCCGGCGGCUCGAGCCCGGGUAAGUGUAAAUCGUCUGCAUGCCGCCGGGCGCCAUGCCUGCAGGUCGACUCUAGAAAACAUG,binding signal,PUM1 PUF domain R1-KDS,2.96 log2 enrichment (interaction score)
same,binding signal,PUM1 PUF domain R1-SPR,2.62 log2 enrichment (interaction score)
same,binding signal,PUM1 PUF domain R1-RVT,5.15 log2 enrichment (interaction score)
GGCUAGAACUAGUGGAUCCCCCGGCGCCCGGCGGCUCGAGCCCGGGUAAGUGUAAUUAGUCUGCAUGCCGCCGGGCGCCAUGCCUGCAGGUCGACUCUAGAAAACAUG,binding signal,PUM1 PUF domain R3-LWE,1.78 log2 enrichment (interaction score)
same,binding signal,PUM1 PUF domain R3-RER,4.06 log2 enrichment (interaction score)
same,binding signal,PUM1 PUF domain R3-LFG,1.87 log2 enrichment (interaction score)
GGCUAGAACUAGUGGAUCCCCCGGCGCCCGGCGGCUCGAGCCCGGGUAAGCGUAAAUAGUCUGCAUGCCGCCGGGCGCCAUGCCUGCAGGUCGACUCUAGAAAACAUG,binding signal,PUM1 PUF domain R8-RWD,2.45 log2 enrichment (interaction score)
GGCUAGAACUAGUGGAUCCCCCGGCGCCCGGCGGCUCGAGCCCGGGUAAGUGUUAAUAGUCUGCAUGCCGCCGGGCGCCAUGCCUGCAGGUCGACUCUAGAAAACAUG,binding signal,PUM1 PUF domain R5-RQI,4.62 log2 enrichment (interaction score)
same,binding signal,PUM1 PUF domain R5-KAE,2.99 log2 enrichment (interaction score)
GGCUAGAACUAGUGGAUCCCCCGGCGCCCGGCGGCUCGAGCCCGGGUAAGUGUAAGUAGUCUGCAUGCCGCCGGGCGCCAUGCCUGCAGGUCGACUCUAGAAAACAUG,binding signal,PUM1 PUF domain R3-LWE,5.48 log2 enrichment (interaction score)
same,binding signal,PUM1 PUF domain R3-LFG,4.75 log2 enrichment (interaction score)
GGCUAGAACUAGUGGAUCCCCCGGCGCCCGGCGGCUCGAGCCCGGGUAAGUGUACAUAGUCUGCAUGCCGCCGGGCGCCAUGCCUGCAGGUCGACUCUAGAAAACAUG,binding signal,PUM1 PUF domain R4-PFK,4.33 log2 enrichment (interaction score)
same,binding signal,PUM1 PUF domain R4-PHK,3.9 log2 enrichment (interaction score)
same,binding signal,PUM1 PUF domain R4-APR,2.91 log2 enrichment (interaction score)
same,binding signal,PUM1 PUF domain R4-GNC,3.28 log2 enrichment (interaction score)
GGCUAGAACUAGUGGAUCCCCCGGCGCCCGGCGGCUCGAGCCCGGGUAAGUCUAAAUAGUCUGCAUGCCGCCGGGCGCCAUGCCUGCAGGUCGACUCUAGAAAACAUG,binding signal,PUM1 PUF domain R7-EHG,5.15 log2 enrichment (interaction score)
